Assay results published in PubChem BioAssay (EPA / NIEHS).
Activity calls are given as the source filed them. Rule for the calls: active = hit-call score of the fitted dose curve at least 0.9, where 1 is the maximum; inactive = score below 0.9.

Assays:
Settings in all cases: mRNA level, 48 h; actives raise or lower the signal
[1] = read-out: Forkhead box O1 (FOXO1), FOXO1 (gene 2308); assay: LTEA_HepaRG_FOXO1: Life Technologies and Expression Analysis (LTEA) Assay for Forkhead box O1 (FOXO1) using HepaRG (AID 2283456)
How it was run: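 Using one lot of HepaRG hepatic cells kept in 0.5% DMSO, the team applied test chemicals in duplicate, half-log dilutions from 100 uM, for 48 h. Expression, normalised to ACTB/GAPDH/POLR2A, was compared with vehicle in either direction.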

[2] = read-out: growth arrest and DNA damage 45 (GADD45A), GADD45A (gene 1647); assay: LTEA_HepaRG_GADD45A: Life Technologies and Expression Analysis (LTEA) Assay for growth arrest and DNA damage 45 (GADD45A) using HepaRG (AID 2283458)
How it was run: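 GADD45A expression was measured by TaqMan qRT-PCR against three housekeeping genes (ACTB, GAPDH, POLR2A) after 48 h treatment of HepaRG cells. Eight-point half-log series up to 100 uM in 0.5% DMSO, run in duplicate.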

[3] = read-out: Forkhead box O3 (FOXO3), FOXO3 (gene 2309); assay: LTEA_HepaRG_FOXO3: Life Technologies and Expression Analysis (LTEA) Assay for Forkhead box O3 (FOXO3) using HepaRG (AID 2283459)
How it was run: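 Gene-expression endpoint: FOXO3 transcript level by qRT-PCR in HepaRG cultures treated 48 h with chemicals up to 100 uM (half-log, 0.5% DMSO vehicle).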

[4] = read-out: ABC Transporter (ABCB1), ABCB1 (gene 5243); assay: LTEA_HepaRG_ABCB1: Life Technologies and Expression Analysis (LTEA) Assay for ABC Transporter (ABCB1) using HepaRG (AID 2283460)
How it was run: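 Human liver HepaRG line treated 48 h with up to 100 uM compound (eight half-log points, 0.5% DMSO); ABCB1 mRNA change fitted bidirectionally against DMSO controls.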

[5] = read-out: growth arrest and DNA damage 45 (GADD45B), GADD45B (gene 4616); assay: LTEA_HepaRG_GADD45B: Life Technologies and Expression Analysis (LTEA) Assay for growth arrest and DNA damage 45 (GADD45B) using HepaRG (AID 2283461)
How it was run: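 HepaRG, ~100,000 cells/well, 48 h plating; serum-free induction medium; cpd 100 uM top, half-log x8, 0.5% DMSO, duplicate, 48 h; lysis in RLT, RNA isolation, qRT-PCR; norm ACTB/GAPDH/POLR2A; bidirectional fit vs DMSO.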

[6] = read-out: ABC Transporter (ABCC3), ABCC3 (gene 8714); assay: LTEA_HepaRG_ABCC3: Life Technologies and Expression Analysis (LTEA) Assay for ABC Transporter (ABCC3) using HepaRG (AID 2283462)
How it was run: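 Human HepaRG, 48 h dosing, 8-pt half-log series from 100 uM, 0.5% DMSO vehicle, duplicates. ABCC3 mRNA by TaqMan qRT-PCR, housekeeping-normalized; bidirectional curve fit vs DMSO.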

[7] = read-out: ABC Transporter (ABCB11), ABCB11 (gene 8647); assay: LTEA_HepaRG_ABCB11: Life Technologies and Expression Analysis (LTEA) Assay for ABC Transporter (ABCB11) using HepaRG (AID 2283463)
How it was run: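 Using HepaRG cultures held in 0.5% DMSO, chemicals were tested at half-log dilutions from 100 uM for 48 h. Induction or suppression of ABCB11 mRNA, normalized to ACTB, GAPDH and POLR2A, was fitted bidirectionally against vehicle.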

[8] = read-out: ABC Transporter (ABCC2), ABCC2 (gene 1244); assay: LTEA_HepaRG_ABCC2: Life Technologies and Expression Analysis (LTEA) Assay for ABC Transporter (ABCC2) using HepaRG (AID 2283464)
How it was run: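 HepaRG, 48 h post-plating; serum-free induction medium; cpd 8-pt, 100 uM top, half-log, 0.5% DMSO, duplicate, 48 h. Readout: ABCC2 mRNA by qRT-PCR, norm. ACTB/GAPDH/POLR2A. Bidirectional fit vs DMSO baseline.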

[9] = read-out: Broad substrate specificity ATP-binding cassette transporter ABCG2 (Homo sapiens) (UniProt Q9UNQ0); assay: LTEA_HepaRG_ABCG2: Life Technologies and Expression Analysis (LTEA) Assay for ABC Transporter (ABCG2) using HepaRG (AID 2283465)
How it was run: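 Gene expression of ABCG2 in HepaRG liver cells is quantified by qRT-PCR following 48 h exposure across an eight-point series topping at 100 uM. Values come from bidirectional fitting relative to DMSO vehicle.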

[10] = read-out: ATP-citrate lyase (ACLY), ACLY (gene 47); assay: LTEA_HepaRG_ACLY: Life Technologies and Expression Analysis (LTEA) Assay for ATP-citrate lyase (ACLY) using HepaRG (AID 2283466)
How it was run: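 ACLY expression changes in human HepaRG liver cells are quantified by qRT-PCR after 48 h exposure to test chemicals (maximum 100 uM, half-log steps). Values are fitted in both directions relative to 0.5% DMSO vehicle.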

[11] = read-out: Peroxisomal acyl-coenzyme A oxidase 1 (ACOX1) gene, ACOX1 (gene 51); assay: LTEA_HepaRG_ACOX1: Life Technologies and Expression Analysis (LTEA) Assay for Peroxisomal acyl-coenzyme A oxidase 1 (ACOX1) gene using HepaRG (AID 2283467)
How it was run: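 Human HepaRG hepatic cultures, 48 h treatment with test chemicals up to 100 uM. ACOX1 expression read by qRT-PCR relative to 0.5% DMSO vehicle.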

[12] = read-out: Alkaline Phosphatase, Placental (ALPP) gene, ALPP (gene 250); assay: LTEA_HepaRG_ALPP: Life Technologies and Expression Analysis (LTEA) Assay for Alkaline Phosphatase, Placental (ALPP) gene using HepaRG (AID 2283468);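 for AC50: differentiated human HepaRG liver cells in serum-free induction medium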
How it was run: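 HepaRG, 48 h plating then 48 h dosing, serum-free induction medium, 0.5% DMSO. 8 conc, half-log, max 100 uM, duplicates. Endpoint: ALPP transcript by qRT-PCR, housekeeping-normalized; gain or loss fitted vs DMSO.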

[13] = read-out: Bcl-2 (BAD) gene, BAD (gene 572); assay: LTEA_HepaRG_BAD: Life Technologies and Expression Analysis (LTEA) Assay for Bcl-2 (BAD) gene using HepaRG (AID 2283469)
How it was run: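 Activity values reflect up- or down-regulation of BAD mRNA in human HepaRG hepatic cells treated 48 h in serum-free medium, with eight-point half-log dosing capped at 100 uM and 0.5% DMSO vehicle.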

[14] = read-out: Bcl-2 (BAX) gene, BAX (gene 581); assay: LTEA_HepaRG_BAX: Life Technologies and Expression Analysis (LTEA) Assay for Bcl-2 (BAX) gene using HepaRG (AID 2283470)
How it was run: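 Gene expression measured by Fluidigm qRT-PCR with three housekeeping genes for normalisation. HepaRG cells, plated 48 h beforehand, treated 48 h at up to 100 uM (8-point, half-log) in 0.5% DMSO. Bidirectional fitting versus DMSO.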

[15] = read-out: adenosine kinase (ADK) gene, ADK (gene 132); assay: LTEA_HepaRG_ADK: Life Technologies and Expression Analysis (LTEA) Assay for adenosine kinase (ADK) gene using HepaRG (AID 2283471)
How it was run: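 Following 48 h exposure of HepaRG cells in 0.5% DMSO (top concentration 100 uM, duplicate wells), ADK mRNA induction or suppression was measured by qRT-PCR, normalised to ACTB/GAPDH/POLR2A, and fitted bidirectionally relative to vehicle.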

[16] = read-out: Alpha-fetoprotein (AFP) gene, AFP (gene 174); assay: LTEA_HepaRG_AFP: Life Technologies and Expression Analysis (LTEA) Assay for Alpha-fetoprotein (AFP) gene using HepaRG (AID 2283472)
How it was run: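 AFP transcript measured by TaqMan qRT-PCR with three housekeeping genes for normalization, after 48 h chemical treatment of HepaRG cells (top 100 uM, half-log steps, 0.5% DMSO). Gain or loss fitted against vehicle.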

BCL2L11 (gene 10018) = assay: LTEA_HepaRG_BCL2L11: Life Technologies and Expression Analysis (LTEA) Assay for Bcl-2 (BCL2L11) gene using HepaRG (AID 2283473)
How it was run: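 Read-out is BCL2L11 transcript level by qRT-PCR, normalized to three housekeeping genes and fitted bidirectionally against 0.5% DMSO vehicle. HepaRG cells received chemicals for 48 h in serum-free induction medium, 100 uM down in half-log dilutions.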

[17] = read-out: Apoptosis regulator Bcl-2 (Homo sapiens) (UniProt P10415); assay: LTEA_HepaRG_BCL2: Life Technologies and Expression Analysis (LTEA) Assay for Bcl-2 gene using HepaRG (AID 2283475)
How it was run: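 qRT-PCR of BCL2 transcript, normalized to three housekeeping genes (ACTB, GAPDH, POLR2A), after 48 h chemical exposure of HepaRG cells; concentrations top 100 uM with half-log dilutions, 0.5% DMSO vehicle, duplicates; changes up or down fitted relative to vehicle.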

[18] = read-out: Apolipoprotein A-V (APOA5) gene, APOA5 (gene 116519); assay: LTEA_HepaRG_APOA5: Life Technologies and Expression Analysis (LTEA) Assay for Apolipoprotein A-V (APOA5) gene using HepaRG (AID 2283474)
How it was run: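 Readout is APOA5 transcript level by qRT-PCR on Fluidigm dynamic arrays, normalized to three housekeeping genes. HepaRG cultures received chemicals for 48 h at up to 100 uM (half-log steps, 0.5% DMSO), with gain or loss scored relative to DMSO.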

Measured: AC50

Sequence of Broad substrate specificity ATP-binding cassette transporter ABCG2 (Homo sapiens) (Q9UNQ0 whole entry, looked up): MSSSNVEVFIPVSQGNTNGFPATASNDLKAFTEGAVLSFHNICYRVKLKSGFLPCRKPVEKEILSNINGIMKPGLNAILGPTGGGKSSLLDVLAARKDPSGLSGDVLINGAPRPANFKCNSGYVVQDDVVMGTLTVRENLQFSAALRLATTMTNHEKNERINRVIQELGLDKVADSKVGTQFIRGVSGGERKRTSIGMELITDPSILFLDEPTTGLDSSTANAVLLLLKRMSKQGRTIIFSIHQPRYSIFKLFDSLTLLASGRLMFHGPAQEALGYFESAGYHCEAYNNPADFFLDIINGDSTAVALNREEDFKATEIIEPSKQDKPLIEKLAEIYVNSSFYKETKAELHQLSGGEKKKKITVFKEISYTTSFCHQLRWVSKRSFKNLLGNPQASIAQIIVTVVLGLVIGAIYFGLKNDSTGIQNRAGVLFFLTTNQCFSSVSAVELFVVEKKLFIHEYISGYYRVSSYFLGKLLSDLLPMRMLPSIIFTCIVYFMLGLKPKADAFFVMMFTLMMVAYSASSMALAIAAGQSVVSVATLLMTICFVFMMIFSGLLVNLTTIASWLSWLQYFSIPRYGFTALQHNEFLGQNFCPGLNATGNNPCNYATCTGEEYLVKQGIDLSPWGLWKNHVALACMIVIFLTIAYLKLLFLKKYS
Sequence of Apoptosis regulator Bcl-2 (Homo sapiens) (P10415 whole entry, looked up): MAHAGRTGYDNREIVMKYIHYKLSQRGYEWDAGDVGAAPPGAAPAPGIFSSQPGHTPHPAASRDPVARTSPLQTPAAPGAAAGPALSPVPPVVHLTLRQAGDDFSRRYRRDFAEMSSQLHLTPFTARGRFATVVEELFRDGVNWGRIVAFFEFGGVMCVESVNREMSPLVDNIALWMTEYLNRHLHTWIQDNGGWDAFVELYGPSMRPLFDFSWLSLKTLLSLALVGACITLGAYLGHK

COC(=O)C=C(C)OP(=O)(OC)OC
active: [7] 21.4 µM
not listed: [18]
inactive: all other assays above

C#CCOS(=O)OC1CCCCC1Oc1ccc(C(C)(C)C)cc1 (configuration not stated)
active: [1] 32 µM | [2] 50 µM | [4] 50 µM | [5] 14.9 µM | [7] 23.2 µM | [8] 23.6 µM | [9] 50 µM | [10] 35 µM | [11] 29.1 µM | [15] 30.1 µM | [16] 29.5 µM | [17] 81.7 µM
inactive: [3] | [6] | [12] | [13] | [14] | BCL2L11 (gene 10018) | [18]

CC(Oc1ccc(Cl)cc1Cl)C(=O)O (configuration not stated)
active: [10] 50 µM
inactive: all other assays above

Cc1ccc(-c2c(Cl)nc(C#N)n2S(=O)(=O)N(C)C)cc1
inactive: [4] | [9] | [14] | BCL2L11 (gene 10018)
active: [1] 50 µM | [2] 22.5 µM | [3] 3.64 µM | [5] 8.98 µM | [6] 7.3 µM | [7] 36.4 µM | [8] 4.39 µM | [10] 50 µM | [11] 4.39 µM | [12] 50 µM | [13] 68.3 µM | [15] 50 µM | [16] 3.99 µM | [18] 74.2 µM | [17] 87.4 µM

CCNc1nc(Cl)nc(NC(C)C)n1
active: [4] 21.2 µM
inactive: all other assays above

COP(N)(=O)SC (configuration not stated)
inactive: all assays above

CON(C)C(=O)Nc1ccc(Cl)c(Cl)c1
active: [3] 13.4 µM | [7] 43.1 µM | [8] 85 µM | [9] 78.2 µM | [12] 42 µM | [16] 74.2 µM
inactive: all other assays above

Oc1ccccc1-c1ccccc1
inactive: all assays above

Cc1c(F)c(F)c(COC(=O)C2C(/C=C(\Cl)C(F)(F)F)C2(C)C)c(F)c1F (configuration not stated)
active: [7] 50 µM
inactive: all other assays above

C=CC1(C)OC(=O)N(c2cc(Cl)cc(Cl)c2)C1=O (configuration not stated)
active: [4] 9.71 µM | [7] 38.3 µM | [9] 11.1 µM
inactive: all other assays above

COc1ccc(C(c2ccc(OC)cc2)C(Cl)(Cl)Cl)cc1
active: [5] 61.8 µM | [6] 77 µM | [7] 86.7 µM | [8] 14.1 µM | [16] 78.4 µM | [18] 70.9 µM | [17] 86.3 µM
not listed: [12]
inactive: all other assays above
